mHTT CaM bind: mHTT-calmodulin interaction abrogation | P42858 | inhibition, % at 15 µM | AlphaScreen His-mHTT/GST-CaM binding, luminescence | AID 1671202 | hit rate 3.6% among 190,000;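 note: 0% = both proteins with DMSO and 100% = one protein alone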
Target sequence (P42858 whole entry, looked up, stated change not applied): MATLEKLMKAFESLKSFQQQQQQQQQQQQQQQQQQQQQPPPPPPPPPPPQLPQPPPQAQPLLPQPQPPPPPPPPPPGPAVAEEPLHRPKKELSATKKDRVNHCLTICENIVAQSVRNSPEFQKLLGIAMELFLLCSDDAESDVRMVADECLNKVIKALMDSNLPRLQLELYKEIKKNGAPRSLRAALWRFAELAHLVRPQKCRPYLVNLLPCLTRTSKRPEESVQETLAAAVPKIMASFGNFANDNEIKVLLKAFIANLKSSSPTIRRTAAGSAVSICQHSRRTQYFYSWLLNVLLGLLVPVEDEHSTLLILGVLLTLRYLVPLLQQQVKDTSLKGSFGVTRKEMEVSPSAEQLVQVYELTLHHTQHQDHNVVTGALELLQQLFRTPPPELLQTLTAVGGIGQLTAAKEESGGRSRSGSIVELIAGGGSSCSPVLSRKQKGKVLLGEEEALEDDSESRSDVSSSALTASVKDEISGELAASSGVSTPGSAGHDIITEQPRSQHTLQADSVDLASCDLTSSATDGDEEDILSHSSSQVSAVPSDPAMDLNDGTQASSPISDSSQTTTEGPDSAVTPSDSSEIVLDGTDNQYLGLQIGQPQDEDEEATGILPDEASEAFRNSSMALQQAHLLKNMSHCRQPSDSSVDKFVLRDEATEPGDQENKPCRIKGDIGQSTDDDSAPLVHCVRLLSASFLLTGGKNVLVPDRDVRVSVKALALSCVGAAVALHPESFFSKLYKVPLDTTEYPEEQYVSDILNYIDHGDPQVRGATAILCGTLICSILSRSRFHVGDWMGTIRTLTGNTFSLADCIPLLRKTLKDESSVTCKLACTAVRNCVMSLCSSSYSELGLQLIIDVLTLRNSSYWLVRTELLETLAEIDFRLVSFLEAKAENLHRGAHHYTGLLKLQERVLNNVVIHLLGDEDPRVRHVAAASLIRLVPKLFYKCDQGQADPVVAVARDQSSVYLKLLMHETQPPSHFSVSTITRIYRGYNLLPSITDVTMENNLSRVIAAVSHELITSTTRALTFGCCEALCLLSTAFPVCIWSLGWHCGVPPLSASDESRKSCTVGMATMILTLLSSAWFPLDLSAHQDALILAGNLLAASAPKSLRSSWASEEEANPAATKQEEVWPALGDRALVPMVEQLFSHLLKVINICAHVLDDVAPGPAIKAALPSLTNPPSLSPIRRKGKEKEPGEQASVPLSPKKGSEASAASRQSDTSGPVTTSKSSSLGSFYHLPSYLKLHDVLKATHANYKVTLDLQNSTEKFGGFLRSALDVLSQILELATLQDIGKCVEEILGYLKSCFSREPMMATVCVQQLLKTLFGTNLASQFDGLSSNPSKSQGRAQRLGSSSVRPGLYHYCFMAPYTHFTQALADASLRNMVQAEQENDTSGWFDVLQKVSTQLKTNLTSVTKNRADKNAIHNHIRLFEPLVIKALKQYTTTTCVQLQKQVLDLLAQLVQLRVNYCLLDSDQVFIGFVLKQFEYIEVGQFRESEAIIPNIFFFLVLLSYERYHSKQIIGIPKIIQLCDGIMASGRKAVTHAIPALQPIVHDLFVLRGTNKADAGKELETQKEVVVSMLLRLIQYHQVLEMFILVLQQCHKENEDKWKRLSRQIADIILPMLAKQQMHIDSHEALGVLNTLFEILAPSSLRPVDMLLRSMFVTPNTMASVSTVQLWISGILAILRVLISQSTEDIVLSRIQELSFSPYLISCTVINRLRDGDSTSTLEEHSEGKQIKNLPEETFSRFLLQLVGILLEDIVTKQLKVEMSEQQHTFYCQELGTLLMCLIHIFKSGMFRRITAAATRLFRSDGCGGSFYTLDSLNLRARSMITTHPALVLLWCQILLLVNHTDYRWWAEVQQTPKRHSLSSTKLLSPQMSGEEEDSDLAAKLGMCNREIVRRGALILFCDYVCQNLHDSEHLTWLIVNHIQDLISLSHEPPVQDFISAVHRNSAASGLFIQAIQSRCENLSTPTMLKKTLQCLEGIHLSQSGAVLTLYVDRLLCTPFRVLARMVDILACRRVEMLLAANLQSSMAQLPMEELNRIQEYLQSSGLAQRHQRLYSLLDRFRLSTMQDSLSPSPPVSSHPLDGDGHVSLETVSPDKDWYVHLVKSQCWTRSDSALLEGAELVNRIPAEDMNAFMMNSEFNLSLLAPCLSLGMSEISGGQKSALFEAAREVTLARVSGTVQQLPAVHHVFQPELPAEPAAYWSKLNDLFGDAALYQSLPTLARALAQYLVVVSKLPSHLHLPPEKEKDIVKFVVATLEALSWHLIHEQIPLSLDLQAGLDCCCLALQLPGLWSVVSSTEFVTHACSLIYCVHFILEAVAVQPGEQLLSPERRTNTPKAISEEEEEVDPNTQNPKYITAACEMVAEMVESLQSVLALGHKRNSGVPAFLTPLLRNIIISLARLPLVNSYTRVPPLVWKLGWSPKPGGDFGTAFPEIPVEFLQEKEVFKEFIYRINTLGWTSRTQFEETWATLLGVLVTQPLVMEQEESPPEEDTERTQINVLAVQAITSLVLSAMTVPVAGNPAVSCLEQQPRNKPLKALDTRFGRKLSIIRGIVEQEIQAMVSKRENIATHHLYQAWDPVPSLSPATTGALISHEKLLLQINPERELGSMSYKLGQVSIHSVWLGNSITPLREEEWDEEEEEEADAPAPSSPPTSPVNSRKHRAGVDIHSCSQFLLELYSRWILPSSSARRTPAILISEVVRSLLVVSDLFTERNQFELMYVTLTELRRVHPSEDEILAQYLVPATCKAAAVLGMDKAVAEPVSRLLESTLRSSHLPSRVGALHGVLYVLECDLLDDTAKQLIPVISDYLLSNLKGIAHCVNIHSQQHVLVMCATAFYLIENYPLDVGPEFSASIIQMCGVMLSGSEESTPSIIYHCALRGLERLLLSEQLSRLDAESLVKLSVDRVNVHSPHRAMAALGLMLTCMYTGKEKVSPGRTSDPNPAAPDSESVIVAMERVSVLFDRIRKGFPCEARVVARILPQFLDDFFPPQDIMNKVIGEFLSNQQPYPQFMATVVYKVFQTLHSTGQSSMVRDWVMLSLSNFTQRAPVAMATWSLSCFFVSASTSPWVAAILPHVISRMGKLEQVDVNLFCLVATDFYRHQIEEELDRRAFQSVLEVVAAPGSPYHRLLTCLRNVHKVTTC
Pf apPOL block: Pf-apPOL DNA polymerase inhibition | Recombinant Pf-apPOL, molecular beacon fluorescence, 1.5 h | inhibition, % at 10 µM | hit rate 0.25% among 210,000
* hit, by the source's call; · = no result shown. The sample as a whole holds a higher share of hits than the screen did. Cut-off read from the data, not from the text of the source: active = inhibition above about 50%; inactive = the rest.

SMILES	mHTT CaM bind	Pf apPOL block
Cc1ccc2n1CCN(C(=O)Nc1ccc(F)c(Cl)c1)C2C(C)C (stereo unspecified)	62*	-8
COC(=O)N1CCc2ccc(Br)cc2C1C(=O)Nc1ccc(F)c(F)c1F (stereo unspecified)	-3	-4
CCc1ccc(CNC(=O)C2CCN(c3cncnc3N3CCN(C)CC3)CC2)cc1	21	-1
Cc1[nH]nc2c1C(c1cccs1)C(C#N)=C(N)O2 (stereo unspecified)	-2	-8
CC(C)(C)c1csc(NC(=O)C23CC4CC(CC(C4)C2)C3)n1	-8	1
Cc1cccc(NC(=O)C2C(c3ccccc3)C2(Cl)Cl)c1C (stereo unspecified)	-9	67*
COc1ccc(C2/C=C\CN(C(=O)C3CCCC3)[C@@H](C)C(=O)N2Cc2ccc(F)cc2)cc1 (stereo partly specified)	43	-2
O=C(c1ccc(OCC2CCN(C(=O)c3c(F)cccc3Cl)CC2)cc1)N1CCCC1	8	4
CC(=O)N1N=C(c2c(-c3ccccc3)c3cc(Br)ccc3[nH]c2=O)CC1c1ccco1 (stereo unspecified)	95*	0
Cc1c(Br)c([N+](=O)[O-])nn1CC(=O)Nc1c(F)cc(F)cc1Br	2	-3
O=C(Nc1cccc(F)c1)N1CCCC1c1ccc(Cl)cc1 (stereo unspecified)	-17	-1
Cc1ccc(S(=O)(=O)N2CCCCC2)cc1C(=O)Nc1ccc(NC(=O)c2ccccc2)cc1	0	3
CCc1ccccc1NC(=O)C1CC1c1ccccc1 (stereo unspecified)	-4	-11
COc1cccc(OC)c1OCC(O)CN1CCN(c2cccc(Cl)c2)CC1 (stereo unspecified)	53*	1
Cc1ccc(CNC(=O)C2CCCN(c3cc(=O)n(C)c(=O)n3C)C2)o1 (stereo unspecified)	-9	5
O=C(/C=C/c1ccc(-c2ccc(F)cc2)o1)c1cccs1	91*	-1
Cc1cc(O)c(C(c2cccnc2)c2c(O)cc(C)oc2=O)c(=O)o1	3	0
Cc1ccc(-n2nc(C(C)C)c(C(=O)N3CCOCC3)c2C(C)C)cc1	11	-6
Cc1cc(NCC(O)c2ccc([N+](=O)[O-])cc2)nc(-n2nc(C)cc2C)n1 (stereo unspecified)	97*	-2
CCOc1ccccc1CN1CCc2nc(N3CCN(CC)CC3)ncc2C1	26	-1
CC(C)(O)CC1C(C)(O)CCC2C(C)(C)CCCC21C (stereo unspecified)	23	3
Cc1nc(C(=O)N(C)C)c(C)n1C1CCN(C)CC1	-1	-4
CCOc1ccc(/C=C2\N=C(c3cc([N+](=O)[O-])cc([N+](=O)[O-])c3)OC2=O)cc1	56*	0
COc1ccccc1CNS(=O)(=O)c1cc(C(=O)Nc2ccc(C(C)C)cc2)ccc1F	9	-3
CCN(CC)c1ccc(/C=C2\C(=O)c3ccc(C(=O)O)cc3C2=O)cc1	62*	1
SMILES	mHTT CaM bind	Pf apPOL block
O=C(Cn1ccnc1)N1CCCC(OCc2nc(C3CC3)no2)C1 (stereo unspecified)	-10	-5
COc1cc([N+](=O)[O-])cc2c1OC1(C=C2)N(C)c2ccccc2C1(C)C (stereo unspecified)	71*	-14
Cc1nnc2n1CCN(Cc1csc3c1CCCC3)C2	6	0
CSc1ccc(N2CC(c3nnc(NC(=O)c4cccc(C)c4)o3)CC2=O)cc1 (stereo unspecified)	3	-4
CCc1ccccc1NC(=O)C1(C)Oc2cccnc2N(CC)C1=O (stereo unspecified)	-10	-2
O=C1Nc2ccccc2C12Oc1ccccc1C1CC(c3ccccc3)=NN12 (stereo unspecified)	100*	-6
Cc1nc(C(=O)Nc2ccccc2)c(C)n1C1CCN(S(C)(=O)=O)CC1	2	-1
COc1ccc(C(=O)NCCC2CCN(C(=O)c3ccc(C)cc3)CC2)c(OC)c1	1	-8
CCCC1CCC2(CCCN2CCOC(=S)Nc2ccccc2)CC1 (stereo unspecified)	61*	-7
O=C(NCc1ccco1)c1cc(-c2ccc(Br)s2)nc2ccccc12	35	-4
COc1ccc(CCN2C(=O)CCC2(C)C(=O)NC2CCCC2)c(OC)c1 (stereo unspecified)	-1	-3
COC(=O)c1cnc2nc(C)ccc2c1Nc1ccc(Cl)cc1C	85*	1
O=c1c(NCCN2CCCC2)nc2ccncc2n1Cc1ccccc1	3	2
CN1CCN(C(=O)CN(C)S(=O)(=O)c2ccc(Cl)cc2)CC1	-4	8
Cc1nc(C(=O)NC(C)C)nn1-c1ccccc1	-8	-4
COc1ccc(CNC(=O)CCC(=O)N2CC3CCCN3c3ccccc32)c(OC)c1 (stereo unspecified)	36	-4
Nc1c(Br)c(Br)c(N)c2c1C(=O)c1ccccc1C2=O	27	-2

Bioassay records deposited in PubChem by University of Kansas High Throughput Screening Laboratory.
